We go through 7 molecules from PubChem BioAssay (NCI).

The structures appear in SMILES notation. About 83,000 compounds went through this panel and 20% of them were active in at least one assay; those are over-represented in the sample as a whole.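 Step 1: grow cells in 96-well plates. Step 2: add test compound at a single concentration. Step 3: incubate 48 h. Step 4: record percent growth.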 Unmarked numbers belong to inactive results. Active and inactive are the calls of the source. Rule for the calls: active = growth percent below 10; inactive = the rest.

Assay in all cases: NCI-60 one-dose screen, 48 h (100 = growth as untreated, 0 = no growth, -100 = all killed)
Common to all, as to conditions: 10 µM unless noted

Assay [1] concerns HCT-15 colon.
The subject of assay [2] is HT29 colon.
Assay [3] has as its system SNB-75 CNS.
Assay [4] concerns SNB-19 CNS.
The subject of assay [5] is U251 CNS.
The subject of assay [6] is PC-3 prostate.
Assay [7] relates to SK-MEL-5 melanoma.
For assay [8], the system named is UACC-62 melanoma.
The subject of assay [9] is LOX IMVI melanoma.
For assay [10], the system named is SK-MEL-28 melanoma.
Assay [11] has as its system SK-MEL-2 melanoma.
The subject of assay [12] is EKVX NSCLC.
The test system of assay [13] is SN12C renal.
Assay [14] concerns UO-31 renal.
The test system of assay [15] is TK-10 renal.
The subject of assay [16] is ACHN renal.
For assay [17], the system named is CAKI-1 renal.
Assay [18] has as its system A498 renal.
In assay [19] the test system is CCRF-CEM leukemia.
Assay [20] has as its system MOLT-4 leukemia.

Turning to `O=C(/C=C/c1ccc(F)cc1)c1ccc(O)cc1`, the growth in assay [1] was 73.5%; in assay [2], 93.2%; in assay [3], 95.3%; in assay [4], 91.4%; in assay [5], 66.7%; in assay [6], 95.4%. Further, the growth in [7] is 94%; in assay [8], 88%; in assay [9], 63.3%; in assay [10], 109%; in [11], 115%; in [12] it was 104%. Further, the growth is 91.9% in assay [13]; 91.9% in assay [14]; 106% in assay [15]; 102% in assay [16]; 87% in assay [17]; 101% in [18]. Besides, the growth in assay [19] is 77.6%; in assay [20], 92.5%.

For `CCCCCc1ccc(S(=O)(=O)Nc2cccc(-c3csc(NC(=O)CNCCN(C)C)n3)c2)cc1`, the growth in assay [1] was 26.5%; in assay [2], 53.9%; in assay [3], 87.5%; in [4] it was 90.4%; in assay [5] it was 69.4%; in assay [6] it was 64.7%. Also, the growth in [7] is 73.2%; in assay [8] it was 102%; in assay [9], 33.2%; in assay [10], 90.6%; in [11], 108%; in assay [12], 81.4%. Further, the growth was 91.2% in [13]; 74.8% in assay [14]; 112% in assay [15]; 96.4% in assay [16]; 86.8% in assay [17]; 76.9% in [18]. In addition, the growth in assay [19] is 63.5%; in assay [20], 61.8%.

`NC(N)=Nc1ccc(Oc2cccc(Nc3ccc(Cl)cc3)c2)cn1`: the growth in assay [1] is -48.7% (active); in assay [2] it was 4.94% (active); in [3] it was 22.9%; in [4] it was 23.8%; in assay [5], -71.2% (active); in assay [6], -77.5% (active). The growth in [7] was 48.8%; in assay [8] it was 43.3%; in [9], -96.9% (active); in assay [10], 49.4%; in assay [11], 64.6%; in assay [12] it was 16.1%. Moreover, the growth was 12.3% in assay [13]; 39.1% in assay [14]; 50% in assay [15]; 30.9% in [16]; 27.3% in assay [17]; -4.07% (active) in assay [18]. For the same molecule, the results for the growth in assay [19] and in assay [20] were -6.22% (active) and -12.8% (active), respectively.

Turning to `CC(=O)C1=C(C)NC(NN)=NC1c1cccc(Cl)c1` (stereo not given), the growth in assay [1] was 102%; in [2], 111%; in assay [3] it was 95.9%; in [4], 103%; in assay [5], 95%; in assay [6], 96.9%. Also, the growth was 106% in assay [7]; 93.9% in assay [8]; 111% in [9]; 106% in assay [10]; 112% in assay [11]; 96.4% in assay [12]. Besides, the growth is 98.2% in assay [13]; 85.9% in assay [14]; 152% in assay [15]; 99.4% in assay [16]; 91% in [17]; 93.2% in assay [18]. The values for the growth in [19] and in [20] were 97% and 96.8%, respectively.

`CCN(CC)c1ccc2c(c1)Oc1nc(N)c(C#N)c(N)c1C2Sc1ccc(F)cc1` (stereo not given): the growth in assay [1] is -84.8% (active); in [2], -42.4% (active); in [3], -3.74% (active); in [4], -94.9% (active); in assay [5] it was -73.4% (active); in assay [6], -74% (active). For the same molecule, the growth in assay [7] was -96.2% (active); in [8], -52.5% (active); in assay [9], -92.6% (active); in assay [10], -62% (active); in assay [11] it was -61.3% (active); in assay [12], -85.8% (active). Besides, the growth in [13] was -77.8% (active); in assay [14], -99.5% (active); in assay [15], -33.6% (active); in assay [16], -91% (active); in assay [17] it was -81.9% (active); in assay [18], -1.93% (active). The growth in assay [19] is -23% (active); in assay [20], -12.8% (active).

Take `O=C(NNc1nc2cc(F)ccc2n2cccc12)c1ccncn1`: the growth in [1] is 25.8%; in assay [2], 28.3%; in assay [3], -2.99% (active); in [4], 25.1%; in [5], 12.9%; in [6] it was 35.6%. In addition, the growth in [7] is -22.1% (active); in assay [8], 4.91% (active); in [9], 7.82% (active); in [10], 23.5%; in assay [11], 26.4%; in assay [12], 11.2%. The growth in assay [13] is 21.3%; in assay [14], 18.6%; in [15], 31.7%; in assay [16], 13.3%; in assay [17], 16.5%; in assay [18], 14.6%. The growth in [19] was 8.88% (active); in assay [20] it was 11.7%.

`O=S(=O)(NCCCNc1nccc(-c2[nH]c(-c3ccccc3)nc2-c2ccc(Cl)c(O)c2)n1)c1cccc2ccccc12`: the growth in [1] was 16.3%; in assay [2], 38.6%; in assay [3], 43.4%; in assay [4] it was 37.8%; in assay [5], 14.7%; in [6] it was 26.2%. Moreover, the growth is 13.1% in [7]; 17.4% in assay [8]; 19.8% in assay [9]; 29.8% in [10]; -4.81% (active) in assay [11]; 46.2% in assay [12]. In addition, the growth in [13] is 24%; in assay [14] it was 20.2%; in assay [15] it was 49.7%; in assay [16], 19.6%; in assay [17], 39.5%; in assay [18], 71.9%. Besides, the growth in assay [19] is 20%; in assay [20], 18.7%.
